High-throughput results deposited in PubChem by Broad Institute.
PD-1 reverse act = activators reversing PD-1 mediated T-cell inhibition | activation, % (concentration not given with the values) | AID 2316 | primary human CD4 T cells, PD-L1 beads, CellTiter-Glo 96 h | 29,000 tested, under 10 active; call rule not given here;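 also: 0% = median vehicle wells and 100% = positive control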
STK33 kin inh = inhibitors of human STK33 kinase; ADP-Glo luminescence, MBP substrate; 0.44% of 27,000 active; inhibition, % at 12.5 µM; in the data active = inhibition above about 20%; inconclusive = no clear call, values can overlap the other calls
Target sequence (Q9BYT3 whole entry, looked up): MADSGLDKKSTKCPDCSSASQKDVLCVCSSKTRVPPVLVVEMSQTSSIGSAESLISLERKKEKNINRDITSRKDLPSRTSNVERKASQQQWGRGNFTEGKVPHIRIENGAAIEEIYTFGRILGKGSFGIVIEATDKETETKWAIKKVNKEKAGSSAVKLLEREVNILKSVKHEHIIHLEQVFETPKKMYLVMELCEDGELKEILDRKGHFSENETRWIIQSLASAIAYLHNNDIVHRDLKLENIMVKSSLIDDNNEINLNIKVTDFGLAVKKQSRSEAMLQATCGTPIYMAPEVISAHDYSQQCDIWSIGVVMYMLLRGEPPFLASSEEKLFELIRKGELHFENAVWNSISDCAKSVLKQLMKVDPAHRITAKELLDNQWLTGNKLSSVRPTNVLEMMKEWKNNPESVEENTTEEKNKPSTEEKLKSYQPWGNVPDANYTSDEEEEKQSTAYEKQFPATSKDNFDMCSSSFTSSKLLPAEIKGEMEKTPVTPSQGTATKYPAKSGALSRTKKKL
NOMO-1 viab = STK33 inhibitor candidate reducing NOMO-1 cell viability; NOMO-1 AML viability, CellTiter-Glo luminescence, 72 h; inhibition, % (test concentration not listed); 7.5% of 37,000 active; in the data active = inhibition above about 80%; inconclusive = no clear call, values can overlap the other calls
* hit, by the source's call; ? = inconclusive; · = no result shown; ! = not active in a repeat. Shown is part of a subset that was picked to be rich in hits.

SMILES | PD-1 reverse act | STK33 kin inh | NOMO-1 viab
COc1ccc(C(Nc2ccccn2)c2cc(Cl)c3cccnc3c2O)cc1[N+](=O)[O-] (stereo not drawn) | · | 0 | 113*
Cc1ccc(S(=O)(=O)N(C)C[C@@H]2Oc3ccc(NC(=O)Nc4ccc(C(F)(F)F)cc4)cc3C(=O)N([C@@H](C)CO)C[C@H]2C)cc1 | 1 | 1 | 75
COc1ccc(NC(=O)Nc2ccc3c(c2)C(=O)N([C@@H](C)CO)C[C@H](C)[C@H](CN(C)Cc2ccc(Cl)c(Cl)c2)O3)cc1 | 0 | -2 | 104*
O=C(CN1CC(=O)Oc2ccccc21)OCC(=O)c1ccccc1 | -1 | · | 103*
COc1cc(C2OC[C@@H]3[C@@H](c4cc(OC)c(O)c(OC)c4)OC[C@H]23)cc(OC)c1O (stereo partly drawn) | 1 | 8 | 14
Cc1ccc(NCC(O)CSc2nc3c(cc2C#N)CCCC3)cc1 (stereo not drawn) | 0 | 1 | -22
C[C@H]1CN([C@@H](C)CO)C(=O)Cc2cc(NC(=O)NC3CCCCC3)ccc2O[C@H]1CN(C)Cc1ccc(C(F)(F)F)cc1 | · | 5 | 34
O=C(CSc1nnc2ccc3ccccc3n12)Nc1nsc(-c2ccc(Cl)cc2)n1 | · | -4 | 0
Cc1ccc2oc(-c3cc(NC(=O)COc4ccccc4)ccc3Cl)nc2c1 | 2 | 3 | 22
CC(=O)N1CCN(c2ccc([N+](=O)[O-])c(NCc3cccnc3)c2)CC1 | -1 | 3 | 30
Cc1ccc2nc(CCCC(=O)O)[nH]c2c1 | 0 | · | 38
CC(C)c1ccccc1Oc1coc2cc(OCC(=O)Nc3ccccc3F)ccc2c1=O | 1 | -1 | 28
C[C@H]1CN([C@@H](C)CO)C(=O)c2cccc(NC(=O)Nc3ccc(C(F)(F)F)cc3)c2O[C@H]1CN(C)C(=O)Nc1ccccc1 | -8 | · | 103*
O=C(O)c1cc(C23CC4CC(CC(C4)C2)C3)ccc1O | 4 | -7 | 15
Cc1ccc(S(=O)(=O)Nc2ccc3c(c2)C(=O)N([C@H](C)CO)C[C@H](C)[C@H](CN(C)Cc2ccc(C(F)(F)F)cc2)O3)cc1 | 0 | · | 93*
COC(=O)c1ccccc1NC(=O)Cn1nc(C(F)(F)F)c2c1CCCCC2 | 3 | 2 | 18
C[C@H]1CN([C@@H](C)CO)C(=O)c2cc(NC(=O)Nc3cccc4ccccc34)ccc2O[C@@H]1CN(C)Cc1ccc(Cl)c(Cl)c1 | -3 | · | 109*
C[C@@H]1CN([C@H](C)CO)C(=O)c2cc(NC(=O)c3ccncc3)ccc2O[C@@H]1CN(C)Cc1ccc(C(=O)Nc2ccccc2N)cc1 | -3 | · | ?
Cc1ccccc1NC(=O)CSc1nnc(-c2cccc(Cl)c2)n1C | · | -2 | -6
O=C(CSc1nc(Nc2ccccc2)nc(N2CCOCC2)n1)Nc1ccccc1Cl | 1 | 4 | 13
COc1cc2c(cc1OC)C(=O)CC(C)(C)O2 | 0 | · | 0
C[C@@H]1CN([C@H](C)CO)C(=O)c2cc(NS(=O)(=O)c3ccc(Cl)cc3)ccc2O[C@H]1CN(C)Cc1ccc(-c2ccccc2)cc1 | 1 | 1 | 19
C[C@H](CO)N1C[C@H](C)[C@@H](CN(C)Cc2ccc(Cl)c(Cl)c2)Oc2ccc(NC(=O)Nc3ccccc3)cc2C1=O | 1 | -1 | ?
Cc1cccc(NC(=O)CSc2nnc(-c3ccncc3)n2-c2ccc(C)c(C)c2)c1 | · | -2 | 29
O=C1/C(=C/c2ccc(O)cc2)SC(=S)N1CCc1ccccc1 | -2 | · | 102*
SMILES | PD-1 reverse act | STK33 kin inh | NOMO-1 viab
CCc1cccc(C)c1NC(=O)CSc1nnc(-c2ccc(C)cc2)n1C | 1 | 4 | 4
C[C@H]1CN([C@@H](C)CO)C(=O)Cc2cc(NC(=O)Nc3cccc4ccccc34)ccc2O[C@@H]1CN(C)Cc1ccc(C(F)(F)F)cc1 | · | 5 | 125*
OCCCNc1ncnc2scc(-c3ccccc3)c12 | -1 | 2 | 44
Cc1ccc(S(=O)(=O)N(C)C[C@@H]2Oc3ccc(NC(=O)Nc4ccc(C(F)(F)F)cc4)cc3C(=O)N([C@@H](C)CO)C[C@@H]2C)cc1 | -1 | 3 | 83*
Cc1ccc(C)c(OCC(O)CN2CCN(CCO)CC2)c1 (stereo not drawn) | 1 | 3 | 14
OC(COCc1ccccc1)Cn1c2ccccc2c2ccccc21 (stereo not drawn) | -3 | · | 89*
C[C@H]1CN([C@@H](C)CO)C(=O)Cc2cc(NC(=O)Nc3ccccc3)ccc2O[C@H]1CN(C)Cc1ccc(Cl)c(Cl)c1 | -2 | 4 | 104*
C[C@H]1CN([C@@H](C)CO)C(=O)Cc2cc(NS(=O)(=O)c3ccc(Cl)cc3)ccc2O[C@@H]1CN(C)Cc1ccc(-c2ccccc2)cc1 | -1 | 6 | 124*
C[C@H](CO)N1C[C@H](C)[C@H](CN(C)Cc2ccc(C(F)(F)F)cc2)Oc2ccc(NS(=O)(=O)c3ccccc3)cc2CC1=O | 1 | 0 | 1
O=S(=O)(CCSc1ccccn1)c1nc2ccccc2s1 | · | -2 | 108*
O=C1c2ccccc2C(=O)N1CC12CC3CC(CC(C3)C1)C2 | -4 | · | 98*
C[C@H](CO)N1C[C@H](C)[C@H](CN(C)S(=O)(=O)c2cccs2)Oc2ccc(NC(=O)Nc3ccc(C(F)(F)F)cc3)cc2CC1=O | · | 4 | 123*
CC(c1ccco1)N(C(=O)c1sc2ccccc2c1Cl)c1ccccn1 (stereo not drawn) | 0 | · | 44
Cc1ccc(Cl)cc1NC(=O)CSc1nc2c(c(C(F)(F)F)c1C#N)CCCC2 | -4 | -3 | 28
COc1ccc2nc(SCC(=O)Nc3cccc([N+](=O)[O-])c3)[nH]c2c1 | -7 | ? | 24
CN1CCc2cc(Cl)c(O)cc2[C@@H](c2ccccc2)C1 | · | 5 | 13
COc1ccc(CN(C)C[C@@H]2Oc3ccc(NS(=O)(=O)c4ccc(Cl)cc4)cc3CC(=O)N([C@@H](C)CO)C[C@@H]2C)cc1 | 1 | -2 | 9
CC(C(=O)Nc1ccc(Cl)c(Cl)c1)N(c1ccccc1)S(C)(=O)=O (stereo not drawn) | 0 | -3 | 7
C[C@H]1CN([C@@H](C)CO)C(=O)c2cc(NS(=O)(=O)c3ccc(Cl)cc3)ccc2O[C@@H]1CN(C)Cc1ccc(-c2ccccc2)cc1 | · | · | 38
O=C(CSc1nnc(-c2ccccc2F)n1-c1ccc(Cl)cc1)Nc1ccc(F)cc1F | 0 | 0 | 4
